Tests used:
Assay in all cases: DAPPL (digital affinity profiling via proximity ligation, sequencing); 10 mM Tris-HCl pH 7.5, 50 mM NaCl, 1 mM DTT, 4% glycerol, room temperature, 30 min; GST-TFs on glutathione beads, 16-mer random dsDNA library, 0.1% formaldehyde crosslink after washing; high values mean tight binding
FEV = molecular target: T1, FEV (Homo sapiens, UniProt Q99581 1-238); conditions: protein: recombinant; tags: N-terminal GST; dsDNA, one strand shown
T1 sequence: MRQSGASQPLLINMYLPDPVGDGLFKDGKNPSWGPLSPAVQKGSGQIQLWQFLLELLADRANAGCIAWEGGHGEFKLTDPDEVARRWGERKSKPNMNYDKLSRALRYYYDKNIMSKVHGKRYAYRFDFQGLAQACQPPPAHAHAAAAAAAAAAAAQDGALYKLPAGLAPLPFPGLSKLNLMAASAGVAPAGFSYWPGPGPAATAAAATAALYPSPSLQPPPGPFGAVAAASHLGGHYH
Summary of the method: (§1)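 In yeast, human transcription factors were expressed with a GST fusion, then pulled down on glutathione beads and given DNA barcodes. Pooled with a tag-only sample, they were exposed to 200 nmole of a 16-mer random double-stranded DNA library (Tris/NaCl/DTT/glycerol buffer, room temperature, 30 min), washed, crosslinked with 0.1% formaldehyde, proximity-ligated using BsaI/T4 ligase for 1 h at 37 °C, PCR-amplified and read on an Illumina NextSeq500. Each hexamer's frequency of reads for a factor, divided by the matching frequency for the tag-only sample, gives the binding signal.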

ETV5 = ETV5 (Homo sapiens, UniProt P41161 1-510); conditions: protein: recombinant; tags: N-terminal GST; dsDNA, one strand shown
ETV5, sequence (P41161 whole entry): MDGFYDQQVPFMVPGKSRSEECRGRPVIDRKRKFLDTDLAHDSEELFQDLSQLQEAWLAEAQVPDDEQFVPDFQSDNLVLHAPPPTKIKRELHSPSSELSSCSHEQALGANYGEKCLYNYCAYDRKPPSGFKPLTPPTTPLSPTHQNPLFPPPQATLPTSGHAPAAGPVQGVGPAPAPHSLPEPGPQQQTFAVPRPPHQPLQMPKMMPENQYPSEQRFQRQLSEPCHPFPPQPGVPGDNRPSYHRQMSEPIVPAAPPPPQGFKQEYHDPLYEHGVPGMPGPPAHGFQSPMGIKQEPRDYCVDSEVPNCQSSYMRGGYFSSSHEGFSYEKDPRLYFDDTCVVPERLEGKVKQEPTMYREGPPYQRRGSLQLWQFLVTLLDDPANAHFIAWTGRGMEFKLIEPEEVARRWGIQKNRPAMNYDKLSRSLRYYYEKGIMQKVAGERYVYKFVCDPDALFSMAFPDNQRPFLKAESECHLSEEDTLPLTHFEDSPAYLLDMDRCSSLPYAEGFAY
Summary of the method: as §1

HSF1 = HSF1 (Homo sapiens, UniProt Q00613 1-529); conditions: protein: recombinant; tags: N-terminal GST; chain copies: 3; dsDNA, one strand shown
HSF1, sequence (Q00613 whole entry): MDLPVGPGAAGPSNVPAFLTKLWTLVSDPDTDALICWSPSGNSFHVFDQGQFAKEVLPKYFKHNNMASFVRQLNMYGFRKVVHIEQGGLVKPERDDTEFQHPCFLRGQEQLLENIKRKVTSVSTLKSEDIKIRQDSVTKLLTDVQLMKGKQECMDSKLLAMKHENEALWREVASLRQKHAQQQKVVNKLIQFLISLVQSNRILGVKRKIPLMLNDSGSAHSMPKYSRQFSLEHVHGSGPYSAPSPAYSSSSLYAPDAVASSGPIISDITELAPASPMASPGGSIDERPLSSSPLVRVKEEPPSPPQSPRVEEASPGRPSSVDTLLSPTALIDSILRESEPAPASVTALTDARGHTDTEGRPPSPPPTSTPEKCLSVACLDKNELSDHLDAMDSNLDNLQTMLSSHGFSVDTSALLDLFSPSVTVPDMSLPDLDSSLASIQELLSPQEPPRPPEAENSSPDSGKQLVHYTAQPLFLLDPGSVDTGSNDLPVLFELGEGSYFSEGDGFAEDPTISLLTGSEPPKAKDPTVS
Summary of the method: as §1

SPIC = molecular target: T2, SPIC (Homo sapiens, UniProt Q8N5J4 1-248); conditions: protein: recombinant; tags: N-terminal GST; dsDNA, one strand shown
T2 sequence: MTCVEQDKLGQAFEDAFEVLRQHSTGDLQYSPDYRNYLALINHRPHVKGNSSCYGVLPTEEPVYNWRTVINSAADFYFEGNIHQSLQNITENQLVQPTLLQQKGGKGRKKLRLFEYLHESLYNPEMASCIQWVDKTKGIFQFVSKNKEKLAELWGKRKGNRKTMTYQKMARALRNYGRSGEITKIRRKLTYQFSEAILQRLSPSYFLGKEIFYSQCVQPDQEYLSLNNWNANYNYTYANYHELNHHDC
Summary of the method: as §1

ELF4 = ELF4 (Homo sapiens, UniProt Q99607 1-663); conditions: protein: recombinant; tags: N-terminal GST; dsDNA, one strand shown
ELF4, sequence (Q99607 whole entry): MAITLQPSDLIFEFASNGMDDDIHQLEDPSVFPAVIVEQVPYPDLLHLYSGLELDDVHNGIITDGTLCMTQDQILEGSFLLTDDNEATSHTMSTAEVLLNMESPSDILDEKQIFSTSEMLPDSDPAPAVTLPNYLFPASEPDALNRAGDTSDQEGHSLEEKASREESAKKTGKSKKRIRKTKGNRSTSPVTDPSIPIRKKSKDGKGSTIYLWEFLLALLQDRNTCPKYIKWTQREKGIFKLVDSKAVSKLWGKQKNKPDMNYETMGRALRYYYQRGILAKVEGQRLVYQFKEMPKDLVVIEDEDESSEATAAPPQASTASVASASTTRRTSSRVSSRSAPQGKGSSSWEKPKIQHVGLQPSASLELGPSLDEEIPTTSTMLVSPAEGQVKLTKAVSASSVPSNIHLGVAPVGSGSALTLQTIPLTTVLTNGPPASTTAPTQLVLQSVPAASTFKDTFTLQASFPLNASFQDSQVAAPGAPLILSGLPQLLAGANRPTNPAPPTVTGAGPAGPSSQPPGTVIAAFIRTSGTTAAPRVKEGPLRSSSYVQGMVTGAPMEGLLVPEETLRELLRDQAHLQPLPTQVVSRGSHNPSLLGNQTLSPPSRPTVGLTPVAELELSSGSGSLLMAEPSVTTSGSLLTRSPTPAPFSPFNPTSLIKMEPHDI
Summary of the method: as §1

ELK4 = molecular target: T3, ELK4 (Homo sapiens, UniProt P28324-2 1-405); conditions: protein: recombinant; tags: N-terminal GST; dsDNA, one strand shown
T3 sequence: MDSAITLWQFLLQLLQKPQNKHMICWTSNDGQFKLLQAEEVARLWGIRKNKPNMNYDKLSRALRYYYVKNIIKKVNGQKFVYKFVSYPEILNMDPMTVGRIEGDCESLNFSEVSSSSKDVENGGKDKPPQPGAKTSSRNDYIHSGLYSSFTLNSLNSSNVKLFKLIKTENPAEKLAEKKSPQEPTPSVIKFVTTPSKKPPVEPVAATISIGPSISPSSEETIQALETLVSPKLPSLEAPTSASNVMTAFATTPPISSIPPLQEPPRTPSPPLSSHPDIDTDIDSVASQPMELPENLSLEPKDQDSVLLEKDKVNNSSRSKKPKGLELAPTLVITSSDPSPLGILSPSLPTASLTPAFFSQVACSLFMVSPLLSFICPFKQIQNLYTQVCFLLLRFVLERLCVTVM
Summary of the method: as §1

ETV2 = molecular target: T4, ETV2 (Homo sapiens, UniProt O00321 1-342); conditions: protein: recombinant; tags: N-terminal GST; dsDNA, one strand shown
T4 sequence: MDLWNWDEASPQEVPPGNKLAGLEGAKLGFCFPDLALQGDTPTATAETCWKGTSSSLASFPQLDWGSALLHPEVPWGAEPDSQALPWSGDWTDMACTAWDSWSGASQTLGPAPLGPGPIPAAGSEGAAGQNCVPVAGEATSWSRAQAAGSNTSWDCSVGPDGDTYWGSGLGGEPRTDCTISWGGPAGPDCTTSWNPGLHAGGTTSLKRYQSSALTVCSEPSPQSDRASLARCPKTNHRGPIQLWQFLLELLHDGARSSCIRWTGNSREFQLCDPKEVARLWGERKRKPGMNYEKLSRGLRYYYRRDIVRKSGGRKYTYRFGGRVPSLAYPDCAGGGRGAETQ
Summary of the method: as §1

ELF3 = molecular target: T5, ELF3 (Homo sapiens, UniProt P78545 1-371); conditions: protein: recombinant; tags: N-terminal GST; dsDNA, one strand shown
T5 sequence: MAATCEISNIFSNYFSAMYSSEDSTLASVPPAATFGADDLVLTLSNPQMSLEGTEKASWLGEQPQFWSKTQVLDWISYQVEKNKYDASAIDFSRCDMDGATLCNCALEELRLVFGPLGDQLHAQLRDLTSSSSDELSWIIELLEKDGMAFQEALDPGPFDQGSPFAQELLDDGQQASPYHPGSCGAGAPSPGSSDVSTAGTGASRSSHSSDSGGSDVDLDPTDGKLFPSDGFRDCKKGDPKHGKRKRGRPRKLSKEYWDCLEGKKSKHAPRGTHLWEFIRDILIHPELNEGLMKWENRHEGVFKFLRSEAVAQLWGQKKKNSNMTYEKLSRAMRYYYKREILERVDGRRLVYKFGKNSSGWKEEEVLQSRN
Summary of the method: as §1

CRX = CRX (Homo sapiens, UniProt O43186 1-299); conditions: protein: recombinant; tags: N-terminal GST; dsDNA, one strand shown
CRX, sequence (O43186 whole entry): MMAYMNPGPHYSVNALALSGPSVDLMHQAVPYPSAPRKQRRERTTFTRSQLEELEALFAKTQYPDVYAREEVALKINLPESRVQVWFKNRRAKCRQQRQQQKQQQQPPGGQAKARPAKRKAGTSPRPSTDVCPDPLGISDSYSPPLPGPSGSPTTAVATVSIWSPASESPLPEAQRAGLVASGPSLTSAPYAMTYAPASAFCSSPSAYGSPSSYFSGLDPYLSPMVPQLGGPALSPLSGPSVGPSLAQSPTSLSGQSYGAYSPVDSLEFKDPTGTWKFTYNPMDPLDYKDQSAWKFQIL
Summary of the method: as §1

ETV1 = ETV1 (Homo sapiens, UniProt P50549 1-477); conditions: protein: recombinant; tags: N-terminal GST; dsDNA, one strand shown
ETV1, sequence (P50549 whole entry): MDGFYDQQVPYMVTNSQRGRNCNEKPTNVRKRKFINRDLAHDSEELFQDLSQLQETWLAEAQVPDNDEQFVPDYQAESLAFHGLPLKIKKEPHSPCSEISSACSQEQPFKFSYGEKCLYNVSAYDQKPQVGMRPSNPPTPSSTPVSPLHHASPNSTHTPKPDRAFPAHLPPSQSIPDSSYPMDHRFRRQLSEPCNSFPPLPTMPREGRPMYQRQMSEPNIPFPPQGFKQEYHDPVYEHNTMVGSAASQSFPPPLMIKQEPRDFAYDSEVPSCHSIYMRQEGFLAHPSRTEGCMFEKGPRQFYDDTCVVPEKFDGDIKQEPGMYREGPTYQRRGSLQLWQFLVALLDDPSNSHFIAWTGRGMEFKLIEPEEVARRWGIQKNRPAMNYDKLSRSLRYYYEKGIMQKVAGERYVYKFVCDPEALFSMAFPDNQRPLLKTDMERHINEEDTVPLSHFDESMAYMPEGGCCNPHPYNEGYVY
Summary of the method: as §1

ERF = molecular target: T6, ERF (Homo sapiens, UniProt P50548 1-548); conditions: protein: recombinant; tags: N-terminal GST; dsDNA, one strand shown
T6 sequence: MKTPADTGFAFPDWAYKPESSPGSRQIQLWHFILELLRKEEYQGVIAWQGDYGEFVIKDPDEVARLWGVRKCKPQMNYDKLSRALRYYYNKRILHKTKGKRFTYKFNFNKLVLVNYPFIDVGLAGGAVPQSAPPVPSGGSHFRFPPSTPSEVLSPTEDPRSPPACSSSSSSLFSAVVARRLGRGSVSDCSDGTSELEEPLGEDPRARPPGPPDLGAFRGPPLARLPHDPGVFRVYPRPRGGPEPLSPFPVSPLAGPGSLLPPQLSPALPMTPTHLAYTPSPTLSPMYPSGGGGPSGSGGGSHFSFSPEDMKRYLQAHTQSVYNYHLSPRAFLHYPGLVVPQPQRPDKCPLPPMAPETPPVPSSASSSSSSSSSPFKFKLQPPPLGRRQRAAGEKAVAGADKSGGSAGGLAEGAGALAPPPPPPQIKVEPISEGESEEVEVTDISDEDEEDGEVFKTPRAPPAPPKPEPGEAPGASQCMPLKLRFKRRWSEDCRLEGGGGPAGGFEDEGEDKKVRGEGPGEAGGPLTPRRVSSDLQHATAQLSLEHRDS
Summary of the method: as §1

ETV3L = molecular target: T7, ETV3L (Homo sapiens, UniProt Q6ZN32 1-361); conditions: protein: recombinant; tags: N-terminal GST; dsDNA, one strand shown
T7 sequence: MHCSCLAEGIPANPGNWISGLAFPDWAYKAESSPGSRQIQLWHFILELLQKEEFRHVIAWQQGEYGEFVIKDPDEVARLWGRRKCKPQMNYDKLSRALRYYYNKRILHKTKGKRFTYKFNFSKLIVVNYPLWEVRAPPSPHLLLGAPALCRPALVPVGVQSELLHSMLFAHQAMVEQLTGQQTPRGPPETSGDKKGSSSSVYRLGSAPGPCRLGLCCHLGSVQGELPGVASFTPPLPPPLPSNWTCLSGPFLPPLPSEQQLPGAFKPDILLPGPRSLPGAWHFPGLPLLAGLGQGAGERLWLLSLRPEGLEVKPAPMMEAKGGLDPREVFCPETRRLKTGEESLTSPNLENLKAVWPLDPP
Summary of the method: as §1

ETS2 = molecular target: T8, ETS2 (Homo sapiens, UniProt P15036 1-469); conditions: protein: recombinant; tags: N-terminal GST; dsDNA, one strand shown
T8 sequence: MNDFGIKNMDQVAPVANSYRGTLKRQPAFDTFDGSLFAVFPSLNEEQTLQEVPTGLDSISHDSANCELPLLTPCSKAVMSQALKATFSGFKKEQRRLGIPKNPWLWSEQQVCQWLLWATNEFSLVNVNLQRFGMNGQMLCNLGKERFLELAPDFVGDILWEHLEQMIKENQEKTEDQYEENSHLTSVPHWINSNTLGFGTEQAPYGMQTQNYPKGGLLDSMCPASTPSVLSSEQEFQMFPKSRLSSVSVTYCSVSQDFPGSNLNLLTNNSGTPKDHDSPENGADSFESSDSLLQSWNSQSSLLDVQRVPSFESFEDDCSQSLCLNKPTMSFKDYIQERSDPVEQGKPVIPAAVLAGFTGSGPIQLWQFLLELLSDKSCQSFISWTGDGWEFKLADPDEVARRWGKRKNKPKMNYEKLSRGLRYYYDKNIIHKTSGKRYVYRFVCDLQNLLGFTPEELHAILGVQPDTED
Summary of the method: as §1

SPDEF = molecular target: T9, SPDEF (Homo sapiens, UniProt O95238 1-335); conditions: protein: recombinant; tags: N-terminal GST; dsDNA, one strand shown
T9 sequence: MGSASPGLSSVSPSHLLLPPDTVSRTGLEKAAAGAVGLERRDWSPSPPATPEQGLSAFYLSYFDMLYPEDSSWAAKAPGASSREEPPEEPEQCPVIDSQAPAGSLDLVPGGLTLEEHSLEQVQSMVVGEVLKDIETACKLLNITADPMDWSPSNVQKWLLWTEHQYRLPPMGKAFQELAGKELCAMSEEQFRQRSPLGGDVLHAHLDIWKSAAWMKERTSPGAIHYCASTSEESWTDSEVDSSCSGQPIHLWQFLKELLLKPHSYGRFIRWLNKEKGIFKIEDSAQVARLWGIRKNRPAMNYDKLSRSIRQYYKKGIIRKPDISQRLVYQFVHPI
Summary of the method: as §1

ETV7 = molecular target: T10, ETV7 (Homo sapiens, UniProt Q9Y603 1-341); conditions: protein: recombinant; tags: N-terminal GST; dsDNA, one strand shown
T10 sequence: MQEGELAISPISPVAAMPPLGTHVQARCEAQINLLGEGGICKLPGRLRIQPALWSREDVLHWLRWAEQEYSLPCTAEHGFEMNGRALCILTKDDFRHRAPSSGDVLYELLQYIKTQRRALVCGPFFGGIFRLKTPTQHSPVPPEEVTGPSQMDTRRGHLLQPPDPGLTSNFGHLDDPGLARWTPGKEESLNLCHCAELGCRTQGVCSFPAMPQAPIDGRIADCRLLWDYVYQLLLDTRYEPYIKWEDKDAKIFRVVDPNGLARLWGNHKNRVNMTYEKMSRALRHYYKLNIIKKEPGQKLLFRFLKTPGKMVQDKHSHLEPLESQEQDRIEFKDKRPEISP
Summary of the method: as §1

ELF5 = molecular target: T11, ELF5 (Homo sapiens, UniProt Q9UKW6-2 1-255); conditions: protein: recombinant; tags: N-terminal GST; dsDNA, one strand shown
T11 sequence: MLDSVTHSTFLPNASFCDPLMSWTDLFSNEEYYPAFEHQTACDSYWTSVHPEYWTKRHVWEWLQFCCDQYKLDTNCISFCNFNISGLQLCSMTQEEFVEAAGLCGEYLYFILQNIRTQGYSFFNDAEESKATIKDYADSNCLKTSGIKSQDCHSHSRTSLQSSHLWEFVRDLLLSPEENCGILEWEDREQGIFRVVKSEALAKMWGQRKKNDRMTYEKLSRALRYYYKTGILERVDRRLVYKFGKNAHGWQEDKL
Summary of the method: as §1

ETV3 = molecular target: T12, ETV3 (Homo sapiens, UniProt P41162-2 1-143); conditions: protein: recombinant; tags: N-terminal GST; dsDNA, one strand shown
T12 sequence: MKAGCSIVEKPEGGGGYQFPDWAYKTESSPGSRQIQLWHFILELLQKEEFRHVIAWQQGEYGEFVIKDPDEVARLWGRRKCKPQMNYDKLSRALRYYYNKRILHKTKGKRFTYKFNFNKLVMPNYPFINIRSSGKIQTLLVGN
Summary of the method: as §1

ETV6 = ETV6 (Homo sapiens, UniProt P41212 1-452); conditions: protein: recombinant; tags: N-terminal GST; dsDNA, one strand shown
ETV6, sequence (P41212 whole entry): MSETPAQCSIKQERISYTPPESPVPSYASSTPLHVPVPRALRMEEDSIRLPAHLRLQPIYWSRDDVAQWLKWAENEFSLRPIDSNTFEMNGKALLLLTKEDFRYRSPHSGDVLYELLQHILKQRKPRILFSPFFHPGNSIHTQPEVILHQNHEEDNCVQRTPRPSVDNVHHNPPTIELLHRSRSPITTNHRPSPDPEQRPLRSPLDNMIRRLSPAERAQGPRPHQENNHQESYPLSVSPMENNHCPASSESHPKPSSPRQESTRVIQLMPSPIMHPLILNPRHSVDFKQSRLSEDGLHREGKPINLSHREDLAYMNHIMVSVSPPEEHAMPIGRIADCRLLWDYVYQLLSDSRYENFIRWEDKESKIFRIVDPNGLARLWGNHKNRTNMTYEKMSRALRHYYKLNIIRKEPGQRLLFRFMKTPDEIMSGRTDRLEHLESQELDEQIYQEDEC
Summary of the method: as §1

## TATAGA
FEV
  binding signal: 1.04 fold enrichment (6-mer frequency, TF over GST control)
ETV5
  binding signal: 1.08 fold enrichment (6-mer frequency, TF over GST control)
HSF1
  binding signal: 1.52 fold enrichment (6-mer frequency, TF over GST control)
SPIC
  binding signal: 1.04 fold enrichment (6-mer frequency, TF over GST control)
ELF4
  binding signal: 1.09 fold enrichment (6-mer frequency, TF over GST control)
ELK4
  binding signal: 1 fold enrichment (6-mer frequency, TF over GST control)
ETV2
  binding signal: 1.08 fold enrichment (6-mer frequency, TF over GST control)
ELF3
  binding signal: 1.17 fold enrichment (6-mer frequency, TF over GST control)
CRX
  binding signal: 1.45 fold enrichment (6-mer frequency, TF over GST control)
ETV1
  binding signal: 1.13 fold enrichment (6-mer frequency, TF over GST control)
ERF
  binding signal: 1.06 fold enrichment (6-mer frequency, TF over GST control)
ETV3L
  binding signal: 1.18 fold enrichment (6-mer frequency, TF over GST control)
ETS2
  binding signal: 1.04 fold enrichment (6-mer frequency, TF over GST control)
SPDEF
  binding signal: 1.14 fold enrichment (6-mer frequency, TF over GST control)
ETV7
  binding signal: 1.08 fold enrichment (6-mer frequency, TF over GST control)
ELF5
  binding signal: 1.09 fold enrichment (6-mer frequency, TF over GST control)
ETV3
  binding signal: 1.07 fold enrichment (6-mer frequency, TF over GST control)
ETV6
  binding signal: 1.11 fold enrichment (6-mer frequency, TF over GST control)

From paper PMC7862700, “An all-to-all approach to the identification of sequence-specific readers for epigenetic DNA modifications on cytosine”
